High-throughput results (PubChem BioAssay)
AMA1-RON2 inh = AMA1-RON2 (P. falciparum) interaction inhibition. AlphaScreen AMA1-biotinylated RON2 peptide binding. Potency, µM (top dose mostly 58.2 µM), inactives show top-dose activity change, negative = inhibition, actives largely listed as inhibitors. 360,000 tested, 0.2% active;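 note: 0% = vehicle wells and -100% = peptide control; nearly all actives have a fitted effect of over 45% in size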
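AMA1 (3D7) with his tag at 25 nM final met compounds first, then biotinylated RON2 peptide at 25 nM; detection used donor plus acceptor beads, 10 µg/mL apiece, read by AlphaScreen after 30 min at room temperature.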
Pf growth 96h = inhibits malaria parasite growth, 96 h; Potency, µM (titrated, usually from 28.7 µM), without a hit: top-dose activity change, negative = inhibition, actives largely listed as inhibitors; P. falciparum luciferase reporter growth, 96 h; 320,000 tested, 6.9% active
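Luminescence readout: decreased luciferase signal marks inhibited growth of reporter-expressing P. falciparum in infected red cells (2% hematocrit, 0.05% parasitemia final), exposed to compound two generations (96 h, 37 C, 5% CO2).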
HCV inhibitor = inhibitors of hepatitis C virus infection; Huh7.5.1 HCVcc-Cre infection, luciferase reporter, 44 h; Potency, µM (doses to about 41.8 µM), without a hit: top-dose activity change, negative = inhibition, actives largely listed as inhibitors; 340,000 tested, 3.4% active
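A cell-based infection assay in which seeded cells (1,000 per well) receive test compound after 4 h, are inoculated with HCVcc-Cre at approximately 0.5 moi, and are incubated 44 h before luminescence detection.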
Pf growth 48h = P. falciparum growth inhibition at 48 hours (one generation). P. falciparum luciferase growth in erythrocytes, 48 h. Potency, µM (doses to about 28.7 µM), without a hit: top-dose activity change, negative = inhibition, most hits filed as inhibitors. 310,000 tested, 5.9% active
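Luciferase-expressing P. falciparum in infected erythrocytes (2% hematocrit, 0.1% parasitemia final) in RPMI 1640/0.5% Albumax were exposed to compound for 48 hours at 37 C, 5% CO2; growth read as luminescence.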
Numbers without * were called inactive; ? = inconclusive; . = no result given; ! = a repeat was not active; [ ] = remark or other dose. A selection: hits, their analogues and other compounds. The true share with any hit is near 11%. Calls come from the whole dose curve; as a rule, active = well fitted curve in the direction sought with a large enough effect; inconclusive = small, poorly fitted or top-dose-only effect, or another doubt; inactive = no such curve, though single readings can be large; an effect the other way counts as inactive or inconclusive. Unless noted, % is set by controls: 0 for no effect and ±100 for the full control effect; potency is the fitted concentration of half-maximal effect.

SMILES	AMA1-RON2 inh	Pf growth 96h	HCV inhibitor	Pf growth 48h
Fc1ccc(-c2csc(/C=C/c3ccc4c(c3)OCO4)n2)cc1	-7%	25%	7%	39%
CN(C)c1ccc(Cc2cc3c(O)ccc(O)c3cc(Cc3ccc(N(C)C)cc3)c2=O)cc1	11µM*	.	11µM*	.
CCOC(=O)c1ccccc1NC(=O)CN(c1ccccc1OCC)S(C)(=O)=O	-7%	11%	18%	9.3µM*
Cc1ccc(S(=O)(=O)N2CCCCC2)cc1C(=O)NCCC1=CCCCC1	-4%	?	?	?
CC(=O)n1cc([C@@H]2C=C(C(=O)Nc3ccccc3)O[C@H](OCc3ccc(CO)cc3)C2)c2ccccc21	-12%	5.9µM*	?	?
CS(=O)(=O)c1ccc(-c2nnc(NC(=O)c3ccc(S(=O)(=O)N4CCCC4)cc3)o2)cc1	41%	7.4µM*	17%	13µM*
Cc1cc(C(=O)COc2ccc(F)cc2Br)c(C)n1C	-5%	-6%	11%	-16%
Cc1c(C(=O)N/N=C/c2cccc(O)c2)nnn1-c1nonc1N	-3%	13µM*	-20%	?
CC1(C)CC(NC(=O)COc2ccccc2Cl)CC(C)(C)N1	-11%	1%	26%	75%
COCCn1c(-c2ccccc2)csc1=Nc1cccnc1	-8%	?	8.9µM*	?
Cc1cc(N/N=C/c2ccc(F)cc2)nc(-n2nc(C)cc2C)n1	62%	1µM*	2µM*	0.33µM*
O=C(NCCc1c[nH]c2ccccc12)c1cccc(S(=O)(=O)Nc2ccccc2Cl)c1	-10%	?	9%	5%
O=[N+]([O-])c1cccc(P(=O)(O)c2cccc([N+](=O)[O-])c2)c1	-6%	21%	18%	13%
COC(C[C@@H](O)CC(=O)[C@@H](C)OCc1ccccc1)OC	11%	43%	35%	61%
Cc1ccc(Cl)cc1N1CCN(S(C)(=O)=O)CC1	-6%	.	0%	23%
CCN(CC)CCCN(C(=O)c1ccc(Br)cc1)c1nc(-c2ccc(OC)cc2)cs1	-24%	-28%	?	?
O=C(COc1ccc(Cl)cc1)N(Cc1ccccc1)c1nc(-c2ccccc2)cs1	-4%	30%	-1%	1.5µM*
CC(C)OC(=O)CSc1nc2c(c(C3CC=CCC3)c1C#N)CCC2 (stereo not drawn)	2%	?	-27%	.
COc1ccccc1OC(C)C(=O)Nc1nc(-c2ccc(S(=O)(=O)N3CCOCC3)cc2)cs1 (stereo not drawn)	-3%	12µM*	?	?
C[C@@H]1CN(CCCn2c3ccccc3c3ccccc32)C[C@H](C)N1	.	5.4µM*	.	8.5µM*
O=C(CNC(c1ccccc1)c1ccccc1)Nc1cc([N+](=O)[O-])ccc1Cl	-9%	13µM*	-19%	?
CN(C)c1cc[n+](CC(=O)Nc2ccc(Cl)cc2)cc1	10%	?	-20%	0.083µM*
O=C(Cn1c(=S)[nH]c2ccccc2c1=O)N1CCC2(CC1)OCCO2	5%	40%	4%	9%
COc1ccccc1NC(=O)Cn1nnc(-c2ccccc2NC(=O)c2cc3ccccc3oc2=O)n1	2%	64%	10%	42%
C#CC[N+](C)(C)CC#Cc1ccc(C)cc1	22%	?	-1%	1.9µM*
SMILES	AMA1-RON2 inh	Pf growth 96h	HCV inhibitor	Pf growth 48h
O=C(NCCCNC(=O)c1cnccn1)c1ccc(Cl)cc1	7%	8%	-5%	-7%
Cc1c(OCC(=O)NC2CC(C)(C)NC(C)(C)C2)ccc2c3c(c(=O)oc12)CCC3	-4%	?	?	?
Cc1cccc(-n2ncc3c2CCCC3NC(=O)C2(C(N)=O)CC2)c1C (stereo not drawn)	0%	?	1.6µM*	7%
COc1ccccc1C(=O)Nc1ccc2oc(-c3ccc(F)cc3)nc2c1	-6%	10µM*	?	5%
CC(=O)c1ccc(NC(=O)C(C)OC(=O)c2cccc(-n3cnnn3)c2)cc1 (stereo not drawn)	0%	24%	-17%	0%
COc1ccc(N(C(=O)c2cnccn2)C(C(=O)NCc2ccccc2)c2ccc(O)cc2)cc1 (stereo not drawn)	-2%	19%	12%	53%
COc1ccc(C(=O)N/N=C\c2ccoc2)cc1	136%	4.7µM*	24%	6%
COc1ccc(NC(=O)c2ccc(-c3ccc(-c4noc(C)n4)cc3C)cc2)cc1N1CCN(C)CC1	?	2.6µM*	?	3.3µM*
Cc1ccc(-n2c(C)cc(/C=N/NC(=O)c3ccncc3)c2C)c(C)c1	1%	1.7µM*	?	2.3µM*
Cc1cc([N+](=O)[O-])ccc1NC(=O)Nc1ccc(F)cc1F	0%	1%	3.5µM*	?
CCN(CC(=O)NCc1ccc(Cl)cc1)C(=O)c1ccc(S(=O)(=O)N(C)C)cc1	3%	?	7%	-21%
COc1cccc2[nH]c3c(N4CCc5ccccc5C4)ncnc3c12	-11%	?	11µM*	?
Nc1nc2ccccc2n1/N=C/c1ccc([N+](=O)[O-])s1	3%	1.5µM*	3.5µM*	?
CCOC(=O)c1[nH]c2ccc(OC)cc2c1NC(=O)OC	6%	6%	-29%	47%
Cc1oc(-c2cccs2)cc1C(=O)N1CCCC(C)(C(=O)O)C1 (stereo not drawn)	2%	.	.	.
COc1ccc(/C=c2\s/c(=C(/C#N)C(=O)NCc3ccco3)n(-c3ccccc3)c2=O)cc1	4%	30%	-22%	0%
COc1ccc(C2CC(=O)C3=C(C2)NC(C)=C(C(=O)Nc2ccccc2C)C3c2coc3ccc(C)cc3c2=O)cc1OC (stereo not drawn)	-2%	?	?	2.3µM*
CCC1CO/C(=C(\C(Cl)=C(Cl)Cl)[N+](=O)[O-])N1 (stereo not drawn)	-11%	-24%	-2%	3%
Nc1ncnc(Oc2cccc3cccnc23)c1[N+](=O)[O-]	59%	53%	18%	?
COc1ccc(CNCC(O)(c2ccccc2)c2ccccc2)cc1	-2%	0%	-7%	0%
Cc1ccc(C(=O)NC(NC(=S)Nc2ccc(S(N)(=O)=O)cc2)C(Cl)(Cl)Cl)cc1 (stereo not drawn)	36%	0%	11%	-11%
COc1cc(CNc2ccc(N3CCCC3)cc2)ccc1OCc1ccccc1	?	8%	?	8.3µM*
CN(CC(=O)Nc1ccc(F)cc1)CC(=O)NC1CCCCC1	3%	-15%	17%	?
Cc1cc(C)n(-c2nc3c(c(=O)[nH]c(=O)n3C)n2CCc2ccccc2)n1	0%	3%	3%	-17%
Cc1cc(-c2ccccc2)c2c(=O)n(-c3ccccc3)[nH]c2n1	-2%	0.0037µM*	-4%	38%
SMILES	AMA1-RON2 inh	Pf growth 96h	HCV inhibitor	Pf growth 48h
COc1cccc(C(c2nnnn2Cc2ccccc2)N2CCN(C3CCCC3)CC2)c1OC (stereo not drawn)	-1%	2.3µM*	-7%	-5%
CCN1CCN(c2ccc(S(=O)(=O)N3CCOCC3)cc2NC(=O)C(C)Oc2ccc(Cl)cc2)CC1 (stereo not drawn)	-8%	?	2%	12µM*
CN1CCN(c2nc3c(c(=O)[nH]c(=O)n3C)n2CCCSc2nnnn2-c2ccccc2)CC1	-7%	9.3µM*	11%	?
CCOC(=O)C1CCCN(C(=O)c2ccc3oc(Cc4ccccc4)nc3c2)C1 (stereo not drawn)	6%	16%	-9%	-5%
Cc1cc(C(=O)CCl)c(C)n1-c1c(C)n(C)n(-c2ccccc2)c1=O	-2%	6.6µM*	8.9µM*	8.3µM*
COc1ccc(C(c2nnnn2CC2CCCO2)N2CCC(C(N)=O)CC2)cc1 (stereo not drawn)	1%	-17%	11%	10%
Cc1cccc(-c2cc3nc4c(c(N5CCOCC5)n3n2)CCCC4)c1	16%	75%	?	?
CCOC(=O)c1ccc(N2C(=O)C(O)=C(C(C)=O)C2c2ccc([N+](=O)[O-])cc2)cc1 (stereo not drawn)	-17%	-14%	-6%	14%
O=C(CSc1n[nH]c(-c2ccccn2)n1)Nc1ccc(F)cc1	-87%	-8%	?	?
